Each compound was assayed against T1, Aspartate--tRNA(Asp/Asn) ligase (Mycobacterium tuberculosis (strain ATCC 25618 / H37Rv)) (UniProt P9WFW3) (assay: Assay for Asp RNA synthetase-1 from Mycobacterium tuberculosis). Conditions: 30 µM.
T1 sequence (whole entry): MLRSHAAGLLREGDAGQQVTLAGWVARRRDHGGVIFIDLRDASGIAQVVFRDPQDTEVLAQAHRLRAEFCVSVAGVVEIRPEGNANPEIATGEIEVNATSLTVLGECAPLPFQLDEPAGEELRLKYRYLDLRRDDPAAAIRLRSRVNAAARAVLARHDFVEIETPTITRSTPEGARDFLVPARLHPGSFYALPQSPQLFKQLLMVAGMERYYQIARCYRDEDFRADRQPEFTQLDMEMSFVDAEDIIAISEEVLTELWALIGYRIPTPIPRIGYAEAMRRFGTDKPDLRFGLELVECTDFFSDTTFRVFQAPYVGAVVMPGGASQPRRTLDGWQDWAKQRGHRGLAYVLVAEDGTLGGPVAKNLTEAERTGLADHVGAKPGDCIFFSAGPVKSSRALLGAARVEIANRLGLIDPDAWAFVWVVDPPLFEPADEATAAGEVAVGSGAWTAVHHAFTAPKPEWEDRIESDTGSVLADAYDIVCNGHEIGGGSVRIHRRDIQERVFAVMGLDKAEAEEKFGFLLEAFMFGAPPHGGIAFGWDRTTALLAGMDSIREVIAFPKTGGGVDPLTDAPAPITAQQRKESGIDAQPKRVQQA
Format: functional
Design: scale not given: in the data most compounds retested in dose-response had high values

Structure (SMILES)	Percent Effect [%]
CN(C)Cc1nnc(C2CCN(C(=O)CCc3cccs3)CC2)n1C	-0.948
CN(C)C1CCN(C(=O)NCc2ccccc2Cn2cncn2)CC1	-2.31
COC(=O)N1CCc2ccc(NC(=O)c3cn(C)nn3)cc2C1	-0.627
CCn1c(C2CCCN(Cc3nccn3CCOC)C2)nn(C)c1=O (stereo not given)	4.25
Cc1c(C)n(-c2ccccn2)c2nc3c(c(N)c12)CCCC3	-3.86
Cc1nc(C(C)C)sc1C(=O)NS(=O)(=O)c1ccc(C#N)cc1	-3.09
COc1cccc(N2CCN(C(=O)[C@H](O)C3CCCCC3)CC2=O)c1	-3.25
Cc1ccoc1C(=O)NCC(Cc1ccc(F)cc1)C(N)=O (stereo not given)	-2.1
CCOc1ncccc1NC(=O)NC1CCN(S(C)(=O)=O)CC1	5.32
Cc1[nH]ccc1C(=O)Nc1cccc(CN2CCC(O)CC2)c1	0.958
O=C(NCCn1ccnc1)N1CCN(Cc2cccs2)CC1	0.0694
CN(C(=O)Cc1ccc2c(c1)OCCO2)C1CCCC1	-2.52
CCCC1CCCN(Cc2csc(-c3cnn(C)c3)n2)CC1 (stereo not given)	-1.75
CCc1n[nH]c(C2CN(C(=O)c3nc(C)n4ccccc34)CCO2)n1 (stereo not given)	2.55
Cc1ccc2c(c1)CCC21CCN(C(=O)CO)CC1	5.32
COCCN1CCCC(c2nc3c([nH]2)CC(C)(C)CNC3=O)C1 (stereo not given)	2.91
Cc1nc(N2CCN(C(=O)c3ccc(O)cc3)CC2)c2cnn(C)c2n1	-1.05
CCOc1ncccc1C(=O)N1CCCC(c2nccn2CCOC)C1 (stereo not given)	-4.25
CSCC(C)(O)CNC(=O)c1ccc(Br)cc1C (stereo not given)	-3.46
O=C(CSc1ccccn1)N1C[C@H]2CC[C@@H]1CN(Cc1cscn1)C2	-1.93

Structure (SMILES)	Percent Effect [%]
CCOc1ncccc1NC(=O)N1CCc2ccccc2C1	19.1
Cc1cc(C)c(CNC(=O)NCC(c2ccccc2)N(C)C)c(=O)[nH]1 (stereo not given)	4.47
COCC(=O)N1CC[C@@H]2CN(Cc3cccc(Cl)c3)S(=O)(=O)[C@@H]2CC1	3.55
Cc1ccc(NC(=O)C2CSCN2C(=O)c2cnccn2)c(C)c1 (stereo not given)	1.01
Cc1cc(C[C@@H]2COC[C@H]2NCc2ccc(Br)s2)on1	-1.77
Cc1cc(C)nc(CCNC(=O)C(c2ccc(F)cc2)N(C)C)n1 (stereo not given)	-1.5
c1cnn(-c2ccc(CN3CCOC(Cn4cncn4)C3)cc2)c1 (stereo not given)	4.05
Cn1cc(CCC(=O)N2C[C@H]3CC[C@@H]2CN(Cc2ccccc2)C3)cn1	2.92
COCC1CCN(C(=O)c2cccc(S(=O)(=O)NCC3(C)COC3)c2)C1 (stereo not given)	5.94
O=C(O)CC1CN(Cc2ccccc2)CCO1 (stereo not given)	-0.183
CCOc1cccc(CNc2ccccc2C(=O)OC)c1O	-5.37
CN(C)C(=O)N1CCN(C(=O)CCc2ccccc2)[C@H]2CS(=O)(=O)C[C@H]21	3.33
Cc1noc([C@H]2C[C@@H]3CCN(C(=O)C4CCOCC4)C[C@H]3O2)n1	1.08
COCC(=O)N1Cc2cn(C)nc2C(COc2cccnc2)C1 (stereo not given)	0.598
CN1CCOC(CNCc2nc(-c3ccccc3)cs2)C1 (stereo not given)	-7.57
Cc1nc(C(C)(C)NC(=O)Nc2ccccc2)no1	0.805
CC(O)CN1CCN(Cc2cccc(C(=O)N(C)C)c2)CC1 (stereo not given)	-6.5
Cc1nn(C)c(C)c1CNCc1ccnc(N2CCOCC2)c1	-2.46
CCc1ccc(C(=O)N2CCN(CC(C)O)CC2)o1 (stereo not given)	0.745
COCC(=O)N1CC[C@H]2C[C@H](C)O[C@@H]2C1	-2.9

From ChEMBL document CHEMBL3988442, “University of Dundee, Small-Polar-MMV Screening Library” (2021)
